TIM10 inh: growth inhibitors of isogenic TIM10 control yeast, primary screen, counter-screen for tim10-1 yeast inhibitor project, luminescence, uHTS; S. cerevisiae TIM10 strain growth, BacTiter-Glo luminescence, 24 h; inhibition, % at 10 µM; actives 1.4% (n = 330,000);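 active means inhibition of 40% or more at the single tested concentration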;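 further: wild-type TIM10 isogenic control strain grown at permissive 25 °C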
tim23-1 inh: growth inhibitors of tim23-1 mutant yeast, primary screen, luminescence, uHTS | S. cerevisiae tim23-1 growth, BacTiter-Glo luminescence, 24 h | inhibition, % at 20 µM | actives 1.3% (n = 330,000) | AID 463212, 2010;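 active means growth inhibition of the mutant yeast at or above 50%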;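 further: temperature-sensitive mutant grown at 25 °C; plate controls were DMSO-treated mutant yeast for no effect and medium wells lacking yeast for full effect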
V-ATPase pHluor: regulators of yeast V-ATPase proton pumping, primary screen, pHLuorin cytosolic pH fluorescence; S. cerevisiae; response, % at 10 µM; actives 0.37% (n = 350,000); AID 504577, 2011; in the data active means response mostly above about 7.3%, no sharp cut-off; inactive means mostly below about 5.4%; further: actives read high
SKKanGAS inh: S. pyogenes SKKanGAS growth inhibitors in kanamycin, primary screen, streptokinase expression inhibitor project, SKKanGAS strain, BacTiter-Glo luminescence | actives 1.3% (n = 300,000) | inhibition, % at 7.5 µM | AID 1662, 2009 | 6 h;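 active means mean replicate score, as percent of positive control median, at least 50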;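 further: strain carries kanamycin resistance gene driven by streptokinase promoter and grows in 40 µg/ml kanamycin; loss of luminescence reflects streptokinase promoter inhibition or plain growth inhibition; 0% = median of DMSO wells and 100% = positive control at its reference dose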
PfHsp90 set2: growth inhibition of PfHsp90-expressing yeast, primary screen, antimalarial PfHsp90 inhibitor project, S. cerevisiae, BacTiter-Glo luminescence, single point, set 2 | BacTiter-Glo ATP, 48 h; yeast lacking PDR1 and PDR3 efflux regulators | inhibition, % at 9.4 µM | actives 0.32% (n = 310,000) | AID 504621, 2011;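 active means every replicate shows inhibition above about 80%, whatever the replicate mean, limit read from the data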;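 further: 0% = DMSO neutral controls and 100% = 20 µM radicicol positive controls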
tim10-1 inh: growth inhibitors of tim10-1 mutant yeast, primary screen, luminescence, uHTS; S. cerevisiae tim10-1 ts strain growth, BacTiter-Glo, 24 h; inhibition, % at 20 µM; actives 2.2% (n = 330,000);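 active means inhibition of at least 40%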;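 further: mutant grown at 25 °C; 0% = DMSO wells with yeast and 100% = wells holding no yeast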
tim10-1 confirm: growth inhibitors of tim10-1 mutant yeast, confirmation, single concentration, luminescence, S. cerevisiae; AID 463213, 2010; inhibition, % at 20 µM; actives 56% (n = 7,400); shares compounds with tim10-1 inh; S. cerevisiae tim10-1 ts strain growth, BacTiter-Glo, 24 h;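 active means inhibition of yeast growth at or above a set limit in either of two repeat tests at 20 µM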;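 further: tim10-1 mutant grown at permissive 25 °C to find synthetic lethal compounds; 0% = DMSO yeast wells and 100% = medium wells without yeast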
An asterisk follows results filed as active; ? = inconclusive; . = no result given. A selection: hits, their analogues and other compounds. The true share with any hit is near 4.6%.

SMILES | TIM10 inh | tim23-1 inh | V-ATPase pHluor | SKKanGAS inh | PfHsp90 set2 | tim10-1 inh | tim10-1 confirm
CC(C)N(C(=O)N1CCN(c2ccnc3cc(Cl)ccc23)CC1)C(C)C | 23 | 43 | 0 | -9 | -20 | 40* | 29*
O=C(Nc1ccc(Cl)c(Cl)c1)c1cccc(S(=O)(=O)NCc2cccnc2)c1 | 13 | 21 | -1 | -7 | 1 | 31 | .
NNc1nc(-c2ccccc2Cl)nc2ccccc12 | 12 | 21 | 1 | 0 | -31 | 21 | .
O=C(Nc1nnc(-c2cccs2)s1)c1cccc(F)c1 | -6 | -15 | -1 | . | 7 | 0 | .
CSc1ccc2nnc(-c3cccc(F)c3)n2n1 | 20 | 48 | 1 | 0 | -7 | 48* | 41*
Cc1cccc(C)c1OCC(=O)N(Cc1ccc(Cl)cc1)C1CCS(=O)(=O)C1 (stereo not drawn) | 15 | 36 | 5 | -5 | 5 | 40* | -7
CCOC(=O)c1c(C)[nH]c(=S)c(C#N)c1-c1ccc(Cl)cc1 | 21 | 36 | 1 | 17 | -17 | 54* | 28
N#Cc1c(NC(=O)c2ccc(Cn3cc(Br)cn3)o2)sc2c1CCCCCC2 | 27 | 27 | -4 | 43 | 9 | 41* | 32*
N#CC(C#N)=c1ccc2c(c1)NC1(CCCCC1)N=2 | 29 | 44 | 6 | 19 | 42 | 46* | 42*
CCOC(=O)c1sc(=S)n(Cc2ccccc2)c1N | 16 | 22 | 7 | -7 | 0 | 42* | 40*
COc1ccc([C@H]2CC(=O)C=C(c3cccc4c3Oc3ccccc3S4)C2)cc1OC | 4 | 11 | 1 | . | -1 | 8 | .
Cc1[nH]oc(=O)c1N=Nc1ccccc1 | 11 | 31 | 0 | 0 | -35 | 15 | .
CC(=O)O[C@]1(C(C)=O)CC[C@H]2[C@@H]3C=CC4=CC(=O)C=C[C@]4(C)[C@H]3CC[C@@]21C | 10 | 34 | 8 | 2 | -11 | 40* | 5
CCC(C)(C)c1ccc(OCCCC[n+]2ccccc2)c(C(C)(C)CC)c1 | -120 | 30 | -3 | . | -36 | 46* | 37*
OCC[C@@H]1C[C@@H](O)[C@H](O)[C@@]2(OCCc3ccccc32)O1 | -6 | -11 | -4 | 10 | -8 | -29 | .
O=C(Nc1nc2ccccc2n1CCN1CCOCC1)c1cn(-c2ccccc2)nc1-c1ccccc1 | 39 | 40 | -2 | 85* | -2 | 42* | 32*
O=C(c1cc(COc2ccc(F)cc2Cl)on1)N1CCCC(OCc2cccnc2)C1 (stereo not drawn) | 8 | 20 | -3 | -10 | 19 | 44* | 26
COc1ccc(CCNC(=S)NC(=O)c2cccc([N+](=O)[O-])c2)cc1OC | 24 | 37 | 2 | 2 | 0 | 41* | 27
CC12CC3CC(C1)CC(C(=O)NNC(=O)c1ccncc1)(C3)C2 | 0 | 3 | -1 | . | -12 | -3 | .
CCc1ccc2c(CN3CCN(S(=O)(=O)c4cccs4)CC3)cc(=O)oc2c1 | 23 | 34 | 2 | 6 | 0 | 41* | 29
COc1ccccc1C(=O)Nc1ccccc1C(=O)N1C(C)CCCC1C (stereo not drawn) | 8 | 28 | -1 | 1 | 13 | 44* | 32*
CC(C)(C)c1ccc(-c2csc(NNC3=NCCCCC3)n2)cc1 | 23 | 37 | 5 | -13 | -7 | 45* | 22
C=CCc1c(C)nc(-c2ccccc2)nc1N/N=C/c1ccccc1 | 33 | 36 | -1 | -3 | 12 | 46* | 32*
CCCCCCCOC(=O)C[N+](C)(C)CCOC1CC2CCC1(C)C2(C)C (stereo not drawn) | . | . | -1 | ? | -6 | . | .
N=C(SC1CC(=O)N(c2ccc(F)cc2)C1=O)N1N=C(c2ccccc2)CC1c1ccccc1 (stereo not drawn) | -6 | -16 | 0 | 30 | -12 | 1 | .
SMILES | TIM10 inh | tim23-1 inh | V-ATPase pHluor | SKKanGAS inh | PfHsp90 set2 | tim10-1 inh | tim10-1 confirm
COc1ccccc1CNC(=S)Nc1ccc(S(N)(=O)=O)cc1 | 3 | -1 | 4 | -3 | 7 | 11 | .
CCOc1ccccc1CNC(=O)c1ccc(NC(=O)C2=CSCCO2)cc1 | 9 | 36 | 3 | -2 | -9 | 45* | 6
Cc1ccc(N(C(=O)Cn2nnc(-c3ccc(F)cc3)n2)C(CC(C)C)C(=O)NCC2CCCO2)cc1 (stereo not drawn) | 24 | 23 | -1 | -3 | -2 | 22 | .
CCC1(C)Cc2ccccc2C(=S)N1 (stereo not drawn) | -1 | -3 | 5 | 2 | -15 | 18 | .
CC(=O)N(c1ccccc1)C1CC(C)N(C(=O)c2ccccc2)c2ccccc21 (stereo not drawn) | 20 | 29 | 3 | -2 | 1 | 42* | 22
COc1ccc(OC)c2c1C(=O)c1ccccc1C2=O | -9 | 0 | . | 2 | . | 11 | .
CC1C/C(=N/NC(=O)c2ccc(CSc3nc4ccccc4[nH]3)cc2)CC(C)(C)C1 (stereo not drawn) | 11 | 18 | 0 | 10 | 31 | 5 | .
Cn1c(CCc2ccccc2)n[nH]c1=S | -4 | 1 | -3 | 2 | -12 | 3 | .
O=C(COC(=O)/C=C/c1ccc([N+](=O)[O-])cc1)Nc1ccc(F)cc1 | 7 | 16 | 1 | . | -24 | 20 | .
CCOC(=O)c1ccc(Nc2nc(C(=O)OCC)nc3ccccc23)cc1 | 11 | 11 | 1 | 21 | -7 | 21 | .
O=c1c2ccccc2ccc2ccccc12 | -2 | 2 | -1 | . | -3 | -18 | .
Cc1nnc(SCC2=C(C(=O)O)N3C(=O)C(NC(=O)Cc4ccccc4)C3SC2)s1 (stereo not drawn) | -8 | 8 | 0 | . | 8 | 7 | .
CC(=O)Nc1ccc(OS(=O)(=O)c2c(C)cc(C)cc2C)cc1 | 33 | 41 | 3 | -16 | -21 | 46* | 31*
Cn1c(=O)c([N+](=O)[O-])c(NCCc2ccccc2)c2ccccc21 | 25 | 27 | -5 | -8 | -7 | 6 | .
Cc1ccc(SC2=C(Sc3ccc(C)cc3)C(=O)c3ccccc3C2=O)cc1 | 24 | 33 | -1 | 33 | -9 | 43* | 24
CC1SC(C)C(=O)N(CC(=O)Nc2ccc([N+](=O)[O-])cc2)C1=O (stereo not drawn) | 27 | 6 | -1 | 0 | 19 | 12 | .
CCOC(=O)CSc1nc(C2CC2)nc2ccccc12 | 20 | 29 | 5 | -2 | -11 | 40* | 3
O=C(NCCc1ccccc1)[C@@H]1CC=C[C@@H]2CCN(Cc3ccc(Cl)c(Cl)c3)C(=O)[C@@H]21 | 14 | 37 | -1 | 13 | -19 | 23 | .
COc1ccc(N2CCN(Cc3nc(N)nc(N4CCCc5ccccc54)n3)CC2)cc1 | 16 | 22 | 9 | 39 | 1 | 40* | 15

Bioassay records from PubChem.
